Pf growth 48h = P. falciparum growth inhibition at 48 hours (one generation); P. falciparum luciferase growth in erythrocytes, 48 h; Potency, µM (titrated, usually from 28.7 µM), actives largely listed as inhibitors; actives 5.9% (n = 310,000); AID 504832
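In quantitative HTS format, infected erythrocytes bearing luciferase-reporter parasites were treated for a single generation at 37 C. Luminescence after adding detection reagent served as the growth measure.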
Pf growth 96h = P. falciparum growth inhibition at 96 hours; Potency, µM (doses to about 28.7 µM), usual class: inhibitors; actives 6.9% (n = 320,000); P. falciparum luciferase reporter growth, 96 h
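Two parasite generations (96 h, 37 C, 5% CO2) of compound exposure in infected erythrocytes (0.05% parasitemia, 2% hematocrit). Luciferase-reporter P. falciparum; decreased luminescence indicates inhibited growth, aimed at apicoplast-acting delayed death.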
SARS PLpro yeast = SARS-CoV PLP inhibition in yeast; S. cerevisiae expressing SARS-CoV PLpro, growth rescue; Potency, µM (doses to about 32.9 µM), usual class: activators; actives 0.19% (n = 330,000); calls by dose curve; further: nearly all actives have a fitted effect of over 55% in size
Sm TGR inh = blocks Schistosoma mansoni thioredoxin glutathione reductase; Potency, µM (top dose mostly 114 µM), actives largely listed as inhibitors; actives 3% (n = 360,000); AID 485364; purified TGR, DTNB reduction, TNB absorbance 405 nm; Q962Y6; further: nearly all actives have a fitted effect of over 60% in size
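TGR 20 nM + NADPH 100 uM (dispensed conc.), cpd preinc 15 min RT; start with NADPH (500 uM addition) then DTNB (15 mM addition). Kinetic TNB absorbance, 405 nm filter. Four-parameter Hill fit across titration.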
CLK4 ADP-Glo = CLK4 (human) kinase inhibition, ADP-Glo confirmation; shares compounds with Pf growth 48h; recombinant Clk4, RS peptide, ADP-Glo luminescence; Potency, µM (titrated, usually from 80 µM), hits mostly inhibitors; actives 80% (n = 65)
Target sequence (Q9HAZ1 whole entry, looked up): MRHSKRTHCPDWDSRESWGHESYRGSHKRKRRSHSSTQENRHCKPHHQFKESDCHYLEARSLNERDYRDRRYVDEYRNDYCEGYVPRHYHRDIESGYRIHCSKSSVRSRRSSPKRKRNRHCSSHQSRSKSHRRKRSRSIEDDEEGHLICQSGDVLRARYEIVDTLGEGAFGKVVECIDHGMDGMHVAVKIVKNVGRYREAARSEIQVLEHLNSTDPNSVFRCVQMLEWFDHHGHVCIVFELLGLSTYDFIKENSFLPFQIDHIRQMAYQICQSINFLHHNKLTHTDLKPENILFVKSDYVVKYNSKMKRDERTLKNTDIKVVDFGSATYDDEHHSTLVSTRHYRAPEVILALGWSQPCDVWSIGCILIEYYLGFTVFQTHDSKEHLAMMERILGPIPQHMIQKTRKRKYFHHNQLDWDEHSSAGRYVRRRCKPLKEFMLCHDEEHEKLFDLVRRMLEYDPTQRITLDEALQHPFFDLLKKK
CLK4 cf ADP-FP = CLK4 (human) inhibition, Transcreener FP confirmation | shares compounds with Pf growth 48h | recombinant Clk4, ADP Transcreener FP, RS peptide | Potency, µM (highest dose often 80 µM), actives largely listed as inhibitors | actives 70% (n = 65) | AID 1983
Of the large screens only hits and unclear results are named; the others gave an inactive call (follow-up assays come after a bar, where shown). Compounds with a hit are over-represented: about 12% of the library has one in this group of screens. Unless noted, the call rests on the fitted dose curve; in most records, active means well fitted curve in the direction sought with a large enough effect; inconclusive means small, poorly fitted or top-dose-only effect, or another doubt; inactive means no such curve, though single readings can be large; an effect the other way counts as inactive or inconclusive.

Cc1cccc(CNc2ncnc3ccc(-c4cccc(C)c4)cc23)c1	Pf growth 48h 13µM, Pf growth 96h 3.7µM | CLK4 ADP-Glo 14µM | CLK4 cf ADP-FP inconclusive
Clc1ccccc1-c1ccc2ncnc(NCc3cccs3)c2c1	Pf growth 48h 5.9µM, Pf growth 96h 3.7µM | CLK4 ADP-Glo 6.3µM | CLK4 cf ADP-FP inconclusive
CC1=NOC2(C1)N(C)c1ccccc1C2(C)C (stereo not drawn)	none
Cc1cccc(CNc2ncnc3ccc(-c4ccc5c(c4)OCCO5)cc23)c1	Pf growth 48h 4.7µM, Pf growth 96h 3.3µM | CLK4 ADP-Glo 0.56µM | CLK4 cf ADP-FP 0.71µM
COc1cc(C2/C(=C(\O)c3ccc4c(c3)OCCO4)C(=O)C(=O)N2Cc2ccco2)ccc1O (stereo not drawn)	none
Cc1cccc(CNc2ncnc3ccc(-c4cccnc4)cc23)c1	Pf growth 48h 12µM, Pf growth 96h 6.6µM | CLK4 ADP-Glo 2.8µM | CLK4 cf ADP-FP 5µM
Fc1cccc(CNc2ncnc3ccc(-c4ccoc4)cc23)c1	Pf growth 48h inconclusive, Pf growth 96h inconclusive | CLK4 ADP-Glo 3.5µM | CLK4 cf ADP-FP 3.5µM
O=C(CCBr)N1CCN(C(=O)CCBr)CC1	Pf growth 96h inconclusive (no result: SARS PLpro yeast, Sm TGR inh)
O=C(COC(=O)c1cnccn1)NC1CCCc2ccccc21 (stereo not drawn)	none (no result: Pf growth 48h, Pf growth 96h, Sm TGR inh)
Fc1cccc(CNc2ncnc3ccc(-c4cccc(Cl)c4)cc23)c1	Pf growth 48h 6.6µM, Pf growth 96h 2.9µM | CLK4 ADP-Glo 7.1µM | CLK4 cf ADP-FP 13µM
CC(C)(C)c1ccc(OCCCn2ccnc2)cc1	Pf growth 48h inconclusive, Pf growth 96h inconclusive
Cc1cccc(CNc2ncnc3ccc(-c4ccoc4)cc23)c1	Pf growth 48h 15µM, Pf growth 96h 8.3µM | CLK4 ADP-Glo 0.25µM | CLK4 cf ADP-FP 0.28µM
c1coc(-c2ccc3ncnc(NCc4cccs4)c3c2)c1	Pf growth 48h inconclusive, Pf growth 96h inconclusive, Sm TGR inh 32µM | CLK4 ADP-Glo 28µM | CLK4 cf ADP-FP 28µM
Cc1cccc(CNc2ncnc3ccc(-c4ccc5c(ccn5C)c4)cc23)c1	Pf growth 48h 3.3µM, Pf growth 96h 1.9µM | CLK4 ADP-Glo inconclusive | CLK4 cf ADP-FP inconclusive
Clc1cccc(-c2ccc3ncnc(NCc4cccs4)c3c2)c1	Pf growth 48h 12µM, Pf growth 96h 3.3µM | CLK4 ADP-Glo 4µM | CLK4 cf ADP-FP 7.9µM
O=C(NCCc1ccc(C(F)(F)F)cc1)C1CCC(=O)N(CCCc2ccccc2)C1 (stereo not drawn)	none
Cc1cc2cc(CN(C(=O)C3CC3)C3CCCC3)c3nnnn3c2cc1C	Sm TGR inh inconclusive (no result: Pf growth 48h, Pf growth 96h)
CCOC(=O)c1cnc2c(Cl)cccc2c1NCCN1CCOCC1	none
Cc1ccc(CNc2ncnc3c2c(-c2ccccc2)cn3-c2cccc(Cl)c2)cc1	none (no result: Pf growth 48h, Pf growth 96h, SARS PLpro yeast)
c1cncc(CNc2ncnc3ccc(-c4ccoc4)cc23)c1	Pf growth 48h inconclusive, Pf growth 96h inconclusive | CLK4 ADP-Glo 0.56µM | CLK4 cf ADP-FP 1µM
Cc1csc(CNc2ncnc3ccc(-c4ccccc4Cl)cc23)c1	Pf growth 48h 9.3µM, Pf growth 96h 2.6µM | CLK4 ADP-Glo 8.9µM | CLK4 cf ADP-FP inconclusive

Screens from PubChem.
